# A selection: hits, their analogues and other compounds. The true share with any hit is near 9.5%.
# RE007 growth inh: less growth of the S. pombe RE007 Vpr strain. S. pombe RE007 Vpr strain, BacTiter-Glo ATP luminescence, 24 h. Potency, µM (titrated, usually from 92.2 µM), most hits filed as inhibitors. 360,000 tested, 0.21% active; active means well fitted falling curve with a large enough effect; inconclusive means small, poorly fitted or top-dose-only effect; inactive means no such curve, though single readings can be large or run the other way; further: nearly all actives have a fitted effect of over 50% in size
#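 Fission yeast RE007 carrying one integrated HIV-1 vpr copy, seeded at OD 0.01 in PMG+AL medium with 23 nL pinned compound. Grown 24 h at 30 degrees; viability read by BacTiter-Glo luminescence after 5 min.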
# NS1 inh: inhibitors of influenza NS1 protein function; 270,000 tested, 0.4% active; Potency, µM (series often up to 46.1 µM); AID 2326; further: actives are rising curves; nearly all actives have a fitted effect of over 50% in size
#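 In this qHTS, NS1 from influenza A is expressed in budding yeast, where it slows growth. Cells are switched from glucose to 2% galactose medium (pH 6.0, -URA), treated with compound, and growth recovery is read at OD600.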
# Pf growth 48h: P. falciparum growth inhibition at 48 hours (one generation). Potency, µM (top dose mostly 28.7 µM), usual class: inhibitors. 310,000 tested, 5.9% active. AID 504832. P. falciparum luciferase growth in erythrocytes, 48 h; active means well fitted inhibition curve with a large enough effect; inconclusive means small, poorly fitted or top-dose-only effect, or another doubt; inactive means no such curve, though single readings can be large or run the other way
#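 Firefly luciferase activity from engineered P. falciparum reports growth; inhibitors lower the luminescent signal. Cultures contained 2% hematocrit erythrocytes at 0.1% final parasitemia.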
# Pf growth 96h: inhibits malaria parasite growth, 96 h; P. falciparum luciferase reporter growth, 96 h; Potency, µM (highest dose often 28.7 µM), hits mostly inhibitors; 320,000 tested, 6.9% active; active means well fitted inhibition curve with a large enough effect; inconclusive means small, poorly fitted or top-dose-only effect, or another doubt; inactive means no such curve, though single readings can be large or run the other way
#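 Infected RBCs, 2% Hct / 0.05% parasitemia final; luciferase-reporter P. falciparum; cpd 96 h, 37 C, 5% CO2; luciferase detection reagent; luminescence.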
# SARS PLpro yeast: inhibitors of SARS-CoV papain-like protease in yeast; S. cerevisiae expressing SARS-CoV PLpro, growth rescue; Potency, µM (top dose mostly 32.9 µM), usual class: activators; 330,000 tested, 0.19% active; AID 485353; further: nearly all actives have a fitted effect of over 55% in size
# Hits are given with their value; n = inactive; u = inconclusive; x = not tested or not shown; [ ] = dose if it differs, or a comment. Unless noted, the call rests on the fitted dose curve.
SMILES,RE007 growth inh,NS1 inh,Pf growth 48h,Pf growth 96h,SARS PLpro yeast
O=c1[nH]c(=S)[nH]c2c1C(c1ccc(Cl)cc1)OC(C1CCCCC1)C2 (stereo not drawn),n,x,x,x,x
C=CCSc1nc2ccsc2c(=O)n1-c1cccnc1,n,n,n,u,n
CCN(CC(=O)Nc1ccc(NC(C)=O)cc1)C(=O)c1oc2ccccc2c1C,n,x,n,n,n
O=C(c1ccccc1-n1cccn1)N1CCc2c([nH]c3ccccc23)C1c1ccccn1 (stereo not drawn),n,n,u,4.7µM,n
CC(=O)Nc1sc(N/N=C/c2ccc(C)cc2)nc1-c1ccc(C)cc1,n,n,u,u,n
O=C1NC(c2ccccc2)=C(c2nc3ccccc3s2)C(c2ccc(O)cc2)N1 (stereo not drawn),n,n,2.1µM,7.4µM,n
CC(C)n1c(N2CCCC2)nc2c1c(=O)[nH]c(=O)n2C,n,n,n,n,n
COc1cccc(OC)c1C(=O)NC(=S)Nc1ccc(S(=O)(=O)Nc2nccs2)cc1,n,n,13µM,n,n
O=C(OCC(=O)N1CCC(Cc2ccccc2)CC1)c1cncc(Br)c1,n,x,x,x,n
COc1cccc(N2CCN(c3ncnc4c3[nH]c3ccc(F)cc34)CC2C)c1 (stereo not drawn),n,n,u,n,n
CCC1Oc2ccc(C)cc2N(CC(=O)N2CCOCC2)C1=O (stereo not drawn),n,n,n,u,n
Cc1ccc(NCc2ccc(C)s2)cc1,x,n,n,n,n
CSc1ccccc1NC(=O)CN1CCN(S(=O)(=O)c2ccccc2[N+](=O)[O-])CC1,n,x,9.3µM,9.3µM,n
CCc1noc(C)c1C(=O)Nc1ccc(C(F)(F)F)cc1,n,n,n,n,n
COc1cc(/C=C(/NC(=O)c2ccccc2)C(=O)Nc2ccc(O)cc2)c([N+](=O)[O-])cc1OC,n,n,n,10µM,n
O=[N+]([O-])c1ccc(N2CCN(S(=O)(=O)c3ccc(Cl)cc3)CC2)cc1NCC1CCCO1 (stereo not drawn),n,n,n,n,n
CN(C)CCN(c1ccccn1)c1ccccn1,x,n,x,x,x
Cc1cc([N+](=O)[O-])cc2c1NC(=O)C2(O)N1CCCCCC1 (stereo not drawn),n,n,n,10µM,n
O=c1c2ccccc2sn1-c1cc(S(=O)(=O)N2CCOCC2)ccc1N1CCOCC1,n,n,3.7µM,n,n
COCCN(CC(=O)Nc1cccc(C)c1C)C(=O)c1oc2c(Cl)cccc2c1C,n,x,9.3µM,u,n
COc1ccc2c3c(c(=O)oc2c1)C1O[C@](c2ccsc2)(Cc2cc(C#N)ccc21)O3,x,n,u,n[5.75 µM],n[6.58 µM]
COc1ccc(C(=O)N/C(=C\c2ccccc2)C(=O)N2CCOCC2)cc1,n,n,n,n,n
CCOC(=O)[C@]12CCCC=C1N(Cc1ccco1)C(=O)[C@H](CC(=O)NCCC(C)C)C2,n,x,x,x,x
O=C(Nc1cccc(F)c1)N(Cc1ccc(Cl)cc1)CC(O)C(F)(F)F (stereo not drawn),n,n,8.28µM,2.62µM,n
COc1ccc(-[n+]2c(C)cc(/C=C3\Sc4ccccc4N3C)cc2C)cc1,u,x,0.74µM,u,n
SMILES,RE007 growth inh,NS1 inh,Pf growth 48h,Pf growth 96h,SARS PLpro yeast
CNC(=O)CCn1nc(-c2ccccc2)c2ccccc2c1=O,n,n,n,15µM,n
Cc1c(C(=O)NCc2ccccc2CN2CCCC2)oc2c(F)cccc12,n,x,13µM,u,n
CCCCNC(=O)CCn1ccc2cc(S(=O)(=O)N3CCCC3)ccc21,n,n,n,n,n
COc1cc(/C=C(/C#N)c2nc3ccccc3[nH]2)ccc1OCC(=O)Nc1ccccc1C,n,n,u,1.47µM,n
Cc1cc(=O)[nH]c(N/N=C/c2c(C)nn(-c3ccccc3)c2C)n1,n,x,12µM,n,n
CCN(CC)S(=O)(=O)c1ccc(N2CCOCC2)c(NC(=O)Cc2ccccc2F)c1,n,n,u,u,n
COc1ccc(CNC(=O)C[C@@H]2C=C[C@@H](NS(=O)(=O)c3cccc(OC)c3)[C@@H](CO)O2)cc1,n,x,x,x,x
CN(C)CCNC(=O)/C(=C/c1ccc(-c2ccc(Cl)cc2)o1)NC(=O)c1ccccc1,x,n,13µM,n,n
Cc1ccc(S(=O)(=O)N2CCC(C(=O)N3CCCCCCC3)CC2)cc1C,n,x,x,x,x
O=C(CSc1ncnc2ccccc12)c1ccc2c(c1)OCCO2,n,n,n,n,n
CCOc1ccc(C(CC(=O)O)NC(=O)Cc2ccc(Cl)cc2)cc1 (stereo not drawn),n,n,n,3.29µM,n
O=C(NC(=S)Nc1ccc(S(=O)(=O)Nc2nccs2)cc1)c1cccnc1,n,n,n,n,n
CN(C)C(CNC(=O)C1CCN(S(=O)(=O)c2ccccc2C(F)(F)F)CC1)Cc1ccccc1 (stereo not drawn),n,x,u,9.3µM,n
Cc1cccc(-c2nc(NCCCN3CCOCC3)c3ccccc3n2)c1,n,n,x,2.9µM,n
CC(=O)Nc1cccc(-c2ccnc3c2CC(C)(C(=O)NCC2CC2)O3)c1 (stereo not drawn),n,x,x,x,x
COc1cc2ccccc2cc1C(=O)Nc1ccc(N2CCN(C(=O)C(C)C)CC2)cc1,n,n,12µM,15µM,n
Cc1onc(-c2ccccc2)c1C(=O)N1CCc2ccccc21,n,n,n,n,n
COc1ccc(/C(C)=N/NC(=S)NCCc2ccccc2)c(O)c1,n,n,0.41µM,u,n
CC1=CC(C)C(/C=N/N=C(N)N)C(C)C1 (stereo not drawn),n,n,12µM,2.9µM,n
CC(=O)Nc1cccc(-c2nn[nH]n2)c1,n,n,n,n,n
Cc1ccc(Cl)c(OCC(=O)Nc2cc(S(=O)(=O)N3CCOCC3)ccc2N2CCCC2)c1,n,n,11.7µM,8.28µM,n
Cc1cc(Nc2nc3ccccc3nc2Cl)n(-c2ccccc2C)n1,n,n,1.5µM,1.5µM,n
CCOc1ccccc1CN1CCC(Oc2ccc(C(=O)NCc3ccccn3)cc2)CC1,n,n,10µM,u,n
COCCN1C=C(C(=O)OC)C(c2ccc(Cl)cc2)C(C(=O)OC)=C1,n,n,10µM,n,n
C[n+]1ccccc1/C=C/c1ccccc1Cl,n,n,1.5µM,u,n
O=C(COc1ccc(/C=N/NC(=O)c2ccccc2)cc1)Nc1ccc([N+](=O)[O-])cc1,n,n,n,n,n
COc1ccc(-c2cn[nH]c2-c2ccc(OCc3ccc(F)cc3)cc2O)cc1OC,n,n,10µM,n,n
Cc1ccc(S(=O)(=O)N(C)C)cc1NC(=O)c1cc(S(=O)(=O)N2CCCCC2)ccc1N1CCOCC1,n,x,n,u,n
O=S(=O)(c1ccc(NC(=S)N/N=C/c2ccc(O)c(O)c2)cc1)N1CCOCC1,n,n,14.7µM,13.1µM,n

# From PubChem BioAssay
